Bioassay records as filed in PubChem.
Shown are actives, neighbours in structure and some others; about 2.1% of the full set was active somewhere.
U2OS ROS induce: ROS inducers in U2OS cancer cells, primary screen, cell-based, H2DCF-DA fluorescence. U2OS ROS induction. ROS induction (% of piperlongumine), % at 10 µM. AID 624156, 2012. 46,000 compounds, 2% hits; in the data active means ROS induction above about 79%, passing the limit was not always enough;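 further: 0% = DMSO vehicle median and 100% = reference compound median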
YB-1 expr inh: inhibitors of YB-1 gene expression, primary screen, cell-based, fluorescence. U2OS, qRT-PCR YB-1 vs CDIP delta delta Cp, 16 h; stronger effect = higher value; zero = DMSO, each unit about twofold. delta delta Cp (YB-1 minus CDIP) (test concentration not listed). 30,000 compounds, 0.37% hits;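 active means delta delta Cp rounded down to an integer at or above 3, about 3 SD of DMSO wells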;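 further: higher means less YB-1 transcript or more CDIP transcript relative to DMSO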
The depositor's hits bear a star; . = no result given.

SMILES | U2OS ROS induce | YB-1 expr inh
O=C(O)CCC(=O)c1ccc2c(c1)OCCCO2 | 10 | 0.09
COC(=O)c1c(NC(=O)C2CC(=O)NN2Cc2ccccc2)sc2c1CCC2 (stereo not drawn) | 149* | .
Cc1cc(Br)ccc1NC(=O)CN(C)S(=O)(=O)c1ccc(Cl)cc1 | 135* | .
COc1ccc(S(=O)(=O)N(C)C[C@@H]2OCCCC[C@@H](C)Oc3ccc(NC(=O)Nc4ccc(C(F)(F)F)cc4)cc3C(=O)N([C@H](C)CO)C[C@@H]2C)cc1 | 32 | -0.012
CCC(C(=O)NC1CCCCC1)n1c(C(=O)OC)cc2sc(Cl)cc21 (stereo not drawn) | 1 | .
CCOC(=O)c1cnn(-c2ccccc2)c1NC(=O)Nc1cccc(Cl)c1 | -8 | .
N#Cc1c(OCC(F)(F)F)ccc(SCc2ccccc2)c1OCC(F)(F)F | -2 | .
C[C@H]1CN([C@@H](C)CO)C(=O)CCCn2cc(nn2)CO[C@H]1CN(C)S(=O)(=O)c1ccccc1 | -22 | -0.064
O=C(CSc1ccc(-c2ccncc2)nn1)NCCc1ccccc1 | 10 | .
NC1=NC(=O)/C(=C/c2ccc(I)o2)S1 | 141* | .
CC(C)OC(=O)CSc1nc(-c2cccs2)cc(C(F)(F)F)c1C#N | 68 | .
O=C(COc1ccccc1Br)Nc1ccc(C(=O)OC2CCCCC2)cc1 | -2 | .
Cc1ccc(S(=O)(=O)Nc2ccc3c(c2)CC(=O)N([C@@H](C)CO)C[C@@H](C)[C@@H](CN(C)S(=O)(=O)c2cccs2)O3)cc1 | 0 | 0.11
CCOC(=O)c1cnc2c(cnn2CC)c1NN=C(C)C | 7 | 4.9*
O=C(NCc1ccccn1)c1cc2nc(-c3ccccc3)cc(-c3ccccc3)n2n1 | 141* | .
C=CCN1Cc2ccccc2[C@H]2OC(c3ccc(OCCCO)cc3)=N[C@@]2(CCS(=O)(=O)c2ccccc2)C1=O | 113* | -0.083
CNC[C@@H]1Oc2ccc(NS(=O)(=O)c3c(C)noc3C)cc2CC(=O)N([C@H](C)CO)C[C@H]1C | 99* | 0.28
CC1CCc2sc3ncnc(NCCN4CCOCC4)c3c2C1 (stereo not drawn) | 80* | .
CNC(=O)C(C)n1c2ccccc2c2nc(=O)cc(C)n21 (stereo not drawn) | -11 | .
COCCOC(=O)N1C(=O)[C@@]2(c3cc(C#Cc4ccc(OC)cc4)ccc31)[C@H](C(=O)N1CCc3cc(OC)c(OC)cc3C1)[C@H]1C(=O)O[C@H](c3ccccc3)[C@H](c3ccccc3)N1[C@@H]2c1ccccc1OCCO | 50 | 0.09
COC(=O)c1ccccc1NC(=O)CC1(c2ccc(Cl)cc2)C(=O)c2ccccc2C1=O | 17 | .
O=C(Nc1ccc2nn(-c3ccccc3)nc2c1)C(c1ccccc1)c1ccccc1 | 10 | .
C[C@@H]1CCCCO[C@@H](CN(C)C(=O)Nc2ccccc2)[C@@H](C)CN([C@H](C)CO)C(=O)c2cc(NS(=O)(=O)c3ccccc3)ccc2O1 | 2 | -0.96
COc1ccc(CN2CC(C(=O)NCCCN3CCC(C)CC3)CC2=O)cc1 (stereo not drawn) | -7 | .
COC(=O)COc1ccc2c(=O)c(Oc3ccc(OC)cc3)coc2c1 | 22 | .
SMILES | U2OS ROS induce | YB-1 expr inh
COc1cc(C(=O)OCC2(O)COC(OCC3OC(Oc4c(OC)cc(CO)cc4OC)C(O)C(O)C3O)C2O)cc(OC)c1O (stereo not drawn) | -5 | 7.1*
C[C@@H]1CCCCO[C@H](CN(C)Cc2ccc(C(=O)O)cc2)[C@@H](C)CN([C@H](C)CO)C(=O)c2cc(NC(=O)c3ccccc3)ccc2O1 | 28 | -0.3
C[C@H](CO)N1C[C@H](C)[C@@H](CN(C)Cc2ccc(Oc3ccccc3)cc2)Oc2ccc(NS(=O)(=O)c3cccs3)cc2C1=O | 93* | -0.12
COc1ccc(S(=O)(=O)N(C)C[C@@H]2Oc3ccc(NC(=O)Nc4ccc(F)cc4)cc3C(=O)N([C@H](C)CO)C[C@@H]2C)cc1 | 130* | 0.019
O=C(O)c1cnn2c(C(F)(F)F)cc(-c3ccco3)nc12 | -13 | .
Cc1ccc(S[C@]2(C(=O)NC3CC3)CC(=O)N(C3CCCCC3)[C@@H]2c2ccc(CO)cc2I)cc1 | 11 | -0.064
COCCOC(=O)N1C(=O)[C@@]2(c3cc(C#Cc4ccc(OC)cc4)ccc31)[C@H](C(N)=O)[C@H]1C(=O)O[C@H](c3ccccc3)[C@H](c3ccccc3)N1[C@@H]2c1ccc(OCCO)cc1 | 14 | -0.32
CCC(C)NC(=O)c1ccc(Sc2ccc(Cl)cc2)c(NC(C)=O)c1 (stereo not drawn) | -7 | .
CC(C)NC(=O)Cn1nc(Cc2ccncc2)c2ccccc2c1=O | 7 | .
CC(C)(C)c1ccc(OCC(=O)Nc2ccc3c(c2)oc2ccccc23)cc1 | -15 | .
Cc1cc(I)ccc1NC(=O)CN(c1cccc(F)c1)S(C)(=O)=O | 46 | .
CC1(C)Cc2nc3sc4c(=O)n(CC(=O)c5ccc(Cl)cc5)cnc4c3cc2CO1 | -10 | .
COCCOC(=O)N1C(=O)[C@@]2(c3cc(C#CC4=CCCCC4)ccc31)[C@H](c1ccc(OCCO)cc1)N1[C@H](c3ccccc3)[C@H](c3ccccc3)OC(=O)[C@H]1[C@@H]2C(=O)N1CCc2cc(OC)c(OC)cc2C1 | 39 | -0.021
COC(=O)COc1cccc(NC(=O)c2ccccc2F)c1 | 3 | .
O=C(NCCOc1cccc(C(F)(F)F)c1)c1cccc(NC2=NC3CS(=O)(=O)CC3S2)c1 (stereo not drawn) | -2 | .
C[C@@H]1CN([C@H](C)CO)C(=O)c2cc(NC(=O)Cc3ccccc3)ccc2O[C@H]1CN(C)Cc1ccc(Oc2ccccc2)cc1 | -1 | -0.41
COC(=O)COc1cccc(NC(=O)c2ccc(-c3ccccc3)cc2)c1 | 84* | .
Cc1ccc(/C=C/c2onc3c(=O)[nH]nc(C)c23)cc1 | 119* | .
COc1ccc([Si](C)(C)[C@H]2[C@H](CCn3cc(CCO)nn3)O[C@@]3(C(=O)N(Cc4cccc(N5CCOC5=O)c4)c4ccccc43)[C@@H]2C)cc1 | 107* | 0.4
O=C1CC(C2CCCO2)C(=O)N1c1cccc(C(F)(F)F)c1 (stereo not drawn) | 5 | 5.8*
COc1ccc2[nH]c3c(=O)n(CC(=O)NC4CCCCCC4)c(=S)[nH]c3c2c1 | -10 | .
CC(C)c1ccc(NC(=O)NCC2CCCO2)cc1 (stereo not drawn) | -8 | .
CCN(CC)c1cc(-c2cccs2)nc(SCC(=O)c2cccs2)c1C#N | 220* | -0.31
Clc1ccc(-c2csc3ncnc(NCCN4CCOCC4)c23)cc1 | 139* | .
COc1cc2c(cc1NC(=O)c1ccccc1)oc1ccccc12 | -1 | .
SMILES | U2OS ROS induce | YB-1 expr inh
CC(C)CCNC(=O)c1ccc(N2CCCC2=O)cc1 | -4 | .
C=CCOc1nc(F)c(Cl)c2c1Oc1cc(Br)c(Br)cc1O2 | -9 | .
COc1ccccc1N(CC(O)CN1CCOCC1)S(=O)(=O)c1ccc(C)cc1 (stereo not drawn) | -7 | .
COc1ccc(-n2nnc3c(SCC(=O)Nc4cccc(C(F)(F)F)c4)ncnc32)cc1 | 261* | .
COc1ccc(NC(=O)N(C)C[C@@H]2Oc3ccc(NC(=O)c4ccncc4)cc3CC(=O)N([C@H](C)CO)C[C@H]2C)cc1 | 94* | -0.08
CN(C)C(=O)[C@]1(Cc2ccccc2)N=C(c2ccc(OCCCO)cc2)O[C@@H]1c1ccccc1 | 51 | -0.13
Cc1c(CNC(C)C23CC4CC(CC(C4)C2)C3)c(C(=O)O)c(C)n1Cc1ccccc1 (stereo not drawn) | -4 | .
COc1ccc2c(c1OC)C(=O)N1c3ccccc3N=C(c3ccc(Br)cc3)CC21 (stereo not drawn) | 57 | 9.6*
CCCCN(C)C(=O)Cn1ncc2c3ccccc3n(C)c2c1=O | -7 | .
Cc1ccc(S(=O)(=O)Nc2cccc3c2O[C@@H](CN(C)C(=O)Nc2ccc(C(F)(F)F)cc2)[C@@H](C)CN([C@H](C)CO)C3=O)cc1 | 8 | -0.21
